Over roughly 68,000 sequences, “fluorescence intensity (a.u.)” has its median near 9,100; the highest 2% begin near 16,000. The full list was thinned out, with the highest values kept by preference.
Target: OsWRKY34 (Oryza sativa, UniProt Q0JBA9 1-250)
Experiment: protein-binding microarray (RPBM); PBS, 2% BSA, 51.3 ng/ul salmon testes DNA, 50 uM zinc acetate, 200 nM TF, 25 C, 1 h; high values mean tight binding
Details: protein: recombinant; tags: N-terminal polyhistidine and DsRed monomer fusion (pET32a); label: CyDye5-dUTP incorporated in the synthesized complementary strand; 3' TTTTT single-stranded linker to array surface; dsDNA, one strand shown
Summary of the method: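 The binding signal is fluorescence intensity per feature, in arbitrary units, read on an Axon 4000B scanner. Polyhistidine- and DsRed-tagged transcription factors (N-terminal fusions) from E. coli BL21-CodonPlus were purified on Ni–NTA and applied at 200 nM for 1 h at 25 °C to a double-stranded, BSA-blocked custom Agilent array in buffer with 50 µM zinc acetate.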

Sequence of OsWRKY34 (Q0JBA9 entry or part of it): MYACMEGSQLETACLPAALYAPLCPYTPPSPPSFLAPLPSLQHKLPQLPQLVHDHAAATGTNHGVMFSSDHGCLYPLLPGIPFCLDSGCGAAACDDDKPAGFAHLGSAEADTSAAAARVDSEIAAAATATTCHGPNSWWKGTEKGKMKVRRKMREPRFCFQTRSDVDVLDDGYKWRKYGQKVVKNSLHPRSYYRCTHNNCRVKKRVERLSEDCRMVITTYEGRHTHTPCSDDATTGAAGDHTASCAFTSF

Sequence	binding signal
GTCATTGGTGGTTTATATTGTTTGGCTTTTTTCCGGATTACGGAGTCACCTAGTGCAG	18500 fluorescence intensity (a.u.)
GTATGTGCCACGTCATCCAAAACCGGCCACAATACTGTCGCGGAGTCACCTAGTGCAG	8130 fluorescence intensity (a.u.)
GGACCATCTCCGCCGCCGCCGCTGCCATCACTTCGTCCTCCGGAGTCACCTAGTGCAG	17600 fluorescence intensity (a.u.)
ACTCCCTTGCTTTTTCTCGCTATCAATCACAATAATCCAACGGAGTCACCTAGTGCAG	9590 fluorescence intensity (a.u.)
TGTCCACACTTCCCAACTCATTAAATAGTTTGTTTTTTGACGGAGTCACCTAGTGCAG	8320 fluorescence intensity (a.u.)
GCTCCGCCTGCCAGATCCATATGAGCCACCTGCGCCGCTACGGAGTCACCTAGTGCAG	8720 fluorescence intensity (a.u.)
CTATTATAGCGTGTCGGACACTGACTCCTCCCATGTTCCTCGGAGTCACCTAGTGCAG	11100 fluorescence intensity (a.u.)
TACATCCGTTTCCGTTTCGTTCTGTTCTGTTCTGTTGTTTCGGAGTCACCTAGTGCAG	29200 fluorescence intensity (a.u.)
GTCCGCATCCAATTCCCGGGCCATTCGAAATCCCCAACACCGGAGTCACCTAGTGCAG	10200 fluorescence intensity (a.u.)
AACGGTCAAATATGTGCTAAAAAGTCAACGGTGTCAAATACGGAGTCACCTAGTGCAG	11300 fluorescence intensity (a.u.)
ACACACACTTTACAGGTTTACAGCCCAACTTATCCGTGCACGGAGTCACCTAGTGCAG	9890 fluorescence intensity (a.u.)
GACACTGCCACCTCACTCTCCACTCCACTATATATACCCTCGGAGTCACCTAGTGCAG	12100 fluorescence intensity (a.u.)
CACGCACCGCCCATGCGTCCTTATCCACCCACCTCTCCACCGGAGTCACCTAGTGCAG	8240 fluorescence intensity (a.u.)
GTTTGACTTTTTTACTAGTCAAACTTATTTAAGTTTGACCCGGAGTCACCTAGTGCAG	17500 fluorescence intensity (a.u.)
CTAACCCGCGCCCCAACCCTAGCCGCCTCCGCCCCGCCTCCGGAGTCACCTAGTGCAG	8920 fluorescence intensity (a.u.)
CGTCGGTGTGGTATGCTTGTCGCGCGGCGGCGCGGCCGTACGGAGTCACCTAGTGCAG	8790 fluorescence intensity (a.u.)
TCTCGGCTCGCAATGCTTTTTGGAGTTTTGTTTCTCTCCCCGGAGTCACCTAGTGCAG	10200 fluorescence intensity (a.u.)
AGAGTTCTTATCCTAGTTTTTCCAACTCACTTATCTCGTTCGGAGTCACCTAGTGCAG	10900 fluorescence intensity (a.u.)
GTAGCATGCTTCTATCCTGTCCCGGTGTTTGTCGTACATTCGGAGTCACCTAGTGCAG	10200 fluorescence intensity (a.u.)
CTCCGCATCCCTCTCGCTCCTACCTTACCCCTCGCCGCCACGGAGTCACCTAGTGCAG	10200 fluorescence intensity (a.u.)
AAATGTTTGACGCCGTTGACTTTTTTAAACATGTTTGACCCGGAGTCACCTAGTGCAG	33600 fluorescence intensity (a.u.)
GCCATGAAACCTCCTTTGCTCACTGCTTTGGAACCATACTCGGAGTCACCTAGTGCAG	9020 fluorescence intensity (a.u.)
TATCCGTTCGCGTCCCCGCCCTCGCTTCGCCGCGGCAATGCGGAGTCACCTAGTGCAG	9720 fluorescence intensity (a.u.)
TTCCGTTTCTGTTCCGTTTGGTTTTTCCTTGTTCTTTCGGCGGAGTCACCTAGTGCAG	12900 fluorescence intensity (a.u.)

Sequence	binding signal
CTTGCTGCCTGGATTTCTCCCTGTTTGCTCCCTGACGGAGCGGAGTCACCTAGTGCAG	9470 fluorescence intensity (a.u.)
TCCCTTCCCTGTTCCTGGCGACGTGTCACCTTCTTATTCGCGGAGTCACCTAGTGCAG	8050 fluorescence intensity (a.u.)
GTAGGAAAGTTTGTTTGTGTGTGTAGAAAAGTTTTGATGTCGGAGTCACCTAGTGCAG	21000 fluorescence intensity (a.u.)
ACTCACTGTTGCCTGTTGGTTTGTTGTCAGTAGCGCTAGGCGGAGTCACCTAGTGCAG	8370 fluorescence intensity (a.u.)
TCTCTCTTTCTTTCTATTTTTCTTTTCAGTCAGGTTAGTACGGAGTCACCTAGTGCAG	11000 fluorescence intensity (a.u.)
CTTTGCTCACTCTTTCTTTTCTCTTCAGGTCTCCATTCTTCGGAGTCACCTAGTGCAG	12200 fluorescence intensity (a.u.)
CATATTATAAATCATTTGACTTTTTTCATATTCAAAATTTCGGAGTCACCTAGTGCAG	9090 fluorescence intensity (a.u.)
CTCCGCCTCGCGCCGTTGTCGCCGTCGCCTCGCGCCGCCACGGAGTCACCTAGTGCAG	10100 fluorescence intensity (a.u.)
ATCCTGTATCGTCCAGAATGCTTCTTCCATCCTAATCACCCGGAGTCACCTAGTGCAG	9220 fluorescence intensity (a.u.)
GGGTTTGGGGTTGCGATTGGGATTGGTAGGGAGGCTGATGCGGAGTCACCTAGTGCAG	8280 fluorescence intensity (a.u.)
CGTCGAGTATCTGTATCTCTAAGCATTTCTTGTTGACTTTCGGAGTCACCTAGTGCAG	10600 fluorescence intensity (a.u.)
AATCACCATCATCGCTGTTTGGGAGGGTCTGCCTGGCTTACGGAGTCACCTAGTGCAG	13100 fluorescence intensity (a.u.)
TTAAATATTTGAGGGGTCGATATTTCTGGTATTGGTATTACGGAGTCACCTAGTGCAG	10500 fluorescence intensity (a.u.)
CCTTGTATTCGGCCCGCACACGCCAACCTGTCCTGTTCTGCGGAGTCACCTAGTGCAG	9600 fluorescence intensity (a.u.)
AGGGTGAACAGAAGAAGATGAATCTAACGGGTGGGTCTCACGGAGTCACCTAGTGCAG	10800 fluorescence intensity (a.u.)
TTATCACAGATTCACAGTCCTTTGCCTTCATAAACACCTCCGGAGTCACCTAGTGCAG	65500 fluorescence intensity (a.u.)
GGGGTGGAATTGTGTTGGGTTTCTTTGGTTGAGGAGAGAGCGGAGTCACCTAGTGCAG	16000 fluorescence intensity (a.u.)
CAATCCGGACCATATAAGTGTTTTCCTTTTTTAATTCTTTCGGAGTCACCTAGTGCAG	11300 fluorescence intensity (a.u.)
TTCCTTTTTTCCCGCCCGTTCCTTTTTTGTTTGTTATGTTCGGAGTCACCTAGTGCAG	15700 fluorescence intensity (a.u.)
TTAGTTGTTACCTTTGTCTCCTTCGTTGATCCATTGAAAGCGGAGTCACCTAGTGCAG	10500 fluorescence intensity (a.u.)
GCTCTATCTTTACTCGCCATTTAATCGTTGCCTCGCGCTCCGGAGTCACCTAGTGCAG	16900 fluorescence intensity (a.u.)
TTTCTCTTTGCACCCTAGCCTCATGTTCTTCTTCTTCCTCCGGAGTCACCTAGTGCAG	8680 fluorescence intensity (a.u.)
CCACCATGGTCTCGCTCATTCTGTTTGCTTCACCTACTCTCGGAGTCACCTAGTGCAG	14500 fluorescence intensity (a.u.)

Reference: publication PMC7819943, “Rice protein-binding microarrays: a tool to detect cis-acting elements near promoter regions in rice”
